Compound activity: PubChem BioAssay, The Scripps Research Institute Molecular Screening Center
hcDAF-12 act: H. contortus DAF-12 activation, primary screen | HEK293 hcDAF-12 lit1-tk-luc reporter, luminescence; 0% DMSO, 100% Δ7-dafachronic acid | activation, % at 6.8 µM | 370,000 compounds, 1.4% hits;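 active means activation above the mean of all tested compounds plus 3 SD, cut at about 5.5% in these data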
ssDAF-12 act: activators of S. stercoralis DAF-12 nuclear receptor | HEK293 ssDAF-12/GRIP1 lit1-tk-luc reporter, luminescence; % of 3 µM dafachronic acid response | activation, % at 6.8 µM | 370,000 compounds, 1% hits | AID 652126;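 active means activation above the mean over all tested compounds plus 3 SD, cut at about 0.9% in these data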
DAX1 inh-1: inhibits human nuclear receptor DAX1; P51843; HEK293 Gal4-DAX1 luciferase reporter, luminescence; inhibition, % at 6.75 µM; 340,000 compounds, 0.99% hits; AID 504766;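 active means inhibition above the mean over all tested compounds plus 3 SD, cut at about 4.2% in these data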;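 further: inhibition shows as a rise in luminescence from relieved DAX1 repression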
Target sequence (P51843 207-470 limits assumed): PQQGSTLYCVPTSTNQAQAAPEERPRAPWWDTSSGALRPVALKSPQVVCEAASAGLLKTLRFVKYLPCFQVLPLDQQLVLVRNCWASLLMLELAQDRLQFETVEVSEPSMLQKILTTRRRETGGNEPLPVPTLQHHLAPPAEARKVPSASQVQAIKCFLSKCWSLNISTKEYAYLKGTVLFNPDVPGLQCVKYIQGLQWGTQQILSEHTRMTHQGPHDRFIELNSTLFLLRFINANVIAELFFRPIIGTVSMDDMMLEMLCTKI
DAX1 inh-2: blocks DAX1 repression of SF-1 activated StAR promoter | 370,000 compounds, 1.1% hits | HEK293T StAR-luciferase reporter, SF-1/DAX-1 repression relief | inhibition, % at 6.8 µM;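 active means inhibition above the mean over all tested compounds plus 3 SD, cut at about 3.6% in these data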;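 further: higher inhibition means more luminescence from relief of DAX-1 repression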
hgDAF-12 ag: agonists of H. glycines DAF-12 nuclear receptor | HEK293 GAL4-hgDAF12 UAS-luciferase reporter, agonist luminescence; normalized to butyrate control | activation, % at 6.8 µM | 370,000 compounds, 1.8% hits | AID 687014;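 active means activation above a cutoff set at the mean of all screened compounds plus 3 SD, cut at about 10% in these data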
hgDAF12 conf: confirmation of H. glycines DAF-12 agonists; shares compounds with hgDAF-12 ag; 3,300 compounds, 80% hits; activation, % at 6.8 µM; HEK293 GAL4-hgDAF12 luciferase reporter, agonist mode; percent of butyrate response;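 active means mean activation over triplicate wells above the hit cutoff derived from the earlier primary screen, cut at about 11% in these data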
LXR ag 2: LXR-beta agonism as DAF-12 counter-screen; 3,300 tested, under 10 active; HEK293 Gal4-LXR luciferase reporter, 24 h; activation, % at 6.8 µM; shares compounds with hgDAF-12 ag; AID 743051;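 active means mean activation of the triplicate above a set limit carried over from the primary screen, none filed active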
Target sequence (P55055 whole entry, looked up, the tested form may be a part): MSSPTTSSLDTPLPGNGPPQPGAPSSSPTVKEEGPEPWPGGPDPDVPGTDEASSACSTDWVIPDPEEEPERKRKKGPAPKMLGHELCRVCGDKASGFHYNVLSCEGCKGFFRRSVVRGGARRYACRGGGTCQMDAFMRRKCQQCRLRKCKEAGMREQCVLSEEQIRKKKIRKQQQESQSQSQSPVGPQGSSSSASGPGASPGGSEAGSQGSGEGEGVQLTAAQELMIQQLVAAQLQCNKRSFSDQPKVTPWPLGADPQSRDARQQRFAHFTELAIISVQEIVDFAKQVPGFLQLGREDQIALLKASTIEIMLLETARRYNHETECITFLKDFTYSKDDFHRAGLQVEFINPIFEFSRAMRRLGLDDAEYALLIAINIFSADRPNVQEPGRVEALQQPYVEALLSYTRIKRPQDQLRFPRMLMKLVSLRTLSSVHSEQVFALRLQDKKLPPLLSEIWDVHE
Of the large screens only hits and unclear results are named; the others gave an inactive call (follow-up assays come after a bar, where shown). Rows were chosen to be rich in hits. Some 4.1% of all compounds tested hit in one or more screens of this group.

O=c1[nH]ncc(N/N=C\c2ccncc2)c1Cl	none
COc1ccc(Nc2nc(N)nc(CSC(=S)N3CCCCC3)n2)cc1	none
O=C(Nc1ccc(N2CCOCC2)c(Cl)c1)c1cccc(F)c1	hgDAF-12 ag 14 | hgDAF12 conf 16 | LXR ag 2 inactive
COc1ccc(/C=N/NC(=O)c2ccc[nH]2)cc1	hgDAF-12 ag 13.4 | hgDAF12 conf 14.9 | LXR ag 2 inactive
CCOc1ccc(OCc2ccc(C(=O)N3CCCC3)o2)cc1	none
COc1ccc(-c2nc(C#N)c(NCc3ccco3)o2)cc1	hgDAF-12 ag 15.6 | hgDAF12 conf 16.1 | LXR ag 2 inactive
CCOC(=O)c1c(NC(=O)C2C3CCC(O3)C2C(=O)O)sc(C)c1-c1ccc(C)cc1 (stereo unspecified)	none
O=C(O)c1ccc(N/N=C/C2=Cc3ccccc3OC2)cc1	DAX1 inh-1 11, DAX1 inh-2 4.1, hgDAF-12 ag 19 | hgDAF12 conf 16 | LXR ag 2 inactive
CCOc1ccc(-n2c(SCC(=O)Nc3cc4oc5ccccc5c4cc3OC)nnc2-c2cccc(Cl)c2)cc1	none (no result: DAX1 inh-1)
O=C(COc1cc(F)ccc1[N+](=O)[O-])NCCN1C(=O)CSC1=O	hgDAF-12 ag 23 | hgDAF12 conf inactive | LXR ag 2 inactive
CCCCCCNC(=O)c1c(N)[nH]c(C(=O)c2ccccc2)c1-c1ccc(O)cc1	none (no result: DAX1 inh-1, DAX1 inh-2)
COc1ccc(-c2cn3c(C)c(C(=O)NC(C)(C)C)sc3n2)cc1	hcDAF-12 act 6.0, hgDAF-12 ag 17.9 | hgDAF12 conf 11.5 | LXR ag 2 inactive
S=C(NCCc1ccc(Cl)cc1)NC1CC1	hgDAF-12 ag 15.7 | hgDAF12 conf inactive | LXR ag 2 inactive
COC(=O)C[C@H]1CC[C@@H]2[C@@H](COc3ccc(NC(=O)C4CCCCC4)cc3C(=O)N2C)O1	none (no result: DAX1 inh-1)
CCC1(c2ccc(F)cc2)NC(=O)N(CC(=O)Nc2ccc(-c3nc4ccc(C)cc4s3)cc2)C1=O (stereo unspecified)	DAX1 inh-2 3.8, hgDAF-12 ag 20 | hgDAF12 conf 16 | LXR ag 2 inactive
C=CCc1c(C)nc2cc(-c3ccc(C)cc3)[nH]n2c1=O	hcDAF-12 act 6.3, ssDAF-12 act 1.0, hgDAF-12 ag 14 | hgDAF12 conf 11 | LXR ag 2 inactive
O=c1c2c(nc3cc(-c4ccccc4)[nH]n13)CCC2	hgDAF-12 ag 15 | hgDAF12 conf 13 | LXR ag 2 inactive
Nc1cc(Cl)nc(N/N=C/c2c(O)ccc3ccccc23)n1	hgDAF-12 ag 15 | hgDAF12 conf inactive | LXR ag 2 inactive
Cc1cccc(NC(=O)c2ccc(N3CCOCC3)c([N+](=O)[O-])c2)n1	hgDAF-12 ag 14 | hgDAF12 conf inactive | LXR ag 2 inactive
C[C@@H]1CN([C@@H](C)CO)C(=O)c2cccc(NC(=O)Nc3cccc4ccccc34)c2O[C@H]1CN(C)S(=O)(=O)c1ccc2c(c1)OCCO2	none (no result: DAX1 inh-1, DAX1 inh-2)
COc1ccc(C(CCOC(=O)Oc2ccccc2)c2cc(OC)c(OC)c(OC)c2)cc1 (stereo unspecified)	none (no result: DAX1 inh-1)
CC1(NC(=O)c2ccc(C#Cc3cccc(F)c3)cn2)COC1	none (no result: DAX1 inh-1)
Cc1cc(OCC(=O)Nc2c(C(C)C)cccc2C(C)C)no1	hgDAF-12 ag 20 | hgDAF12 conf inactive | LXR ag 2 inactive
Cc1ccc(NC(=O)NCC2CC2(Cl)Cl)cc1 (stereo unspecified)	hgDAF-12 ag 13 | hgDAF12 conf inactive | LXR ag 2 inactive
CCOC(=O)N1CCN(C(=O)C[C@H]2C(=O)N(Cc3ccc(OC)cc3)C3=CCCC[C@@]32C(=O)OCC)CC1	none (no result: DAX1 inh-1)
Cc1ccccc1NC(=O)CCS(=O)(=O)c1ccccc1	none (no result: DAX1 inh-1)
CCc1ccc(NC(=O)NCC2CCN(Cc3cccc(Cl)c3)CC2)cc1	none
COc1cccc(NC(=O)Nc2ccc(C(C)(C)C)cc2)c1	hgDAF-12 ag 18 | hgDAF12 conf 11 | LXR ag 2 inactive
Nc1[nH]c(C(=O)c2ccccc2)c(-c2cccc(C(F)(F)F)c2)c1C(=O)NCCc1c[nH]c2ccccc12	none (no result: DAX1 inh-1)
O=C(COC(=O)c1cccc(F)c1)Nc1cccc(S(=O)(=O)N2CCOCC2)c1	none
Cc1oc(-c2cccc(Cl)c2)nc1CN(C)C1CCOC1 (stereo unspecified)	none
Brc1ccc(-c2nnc(-c3cccc(Br)c3)o2)cc1	none
Cc1csc(NC(=O)c2ccc(Cl)cc2[N+](=O)[O-])n1	hgDAF-12 ag 14 | hgDAF12 conf 11 | LXR ag 2 inactive
COCCNC(=O)/C(C#N)=C/c1cc(C)n(C2CCCCC2)c1C	DAX1 inh-2 4.0, hgDAF-12 ag 20 | hgDAF12 conf inactive | LXR ag 2 inactive
Cc1cc(NC(=O)c2cccc(Oc3ccccc3)c2)n[nH]1	DAX1 inh-2 3.7, hgDAF-12 ag 19 | hgDAF12 conf 13 | LXR ag 2 inactive
CCOC(=O)c1ccc(NCc2nc3ccccc3[nH]2)cc1	hgDAF-12 ag 15 | hgDAF12 conf inactive | LXR ag 2 inactive
Oc1nc(Nc2ccc(F)cc2)sc1/C=C1\C=Nc2ccccc21	none
CCCC(=O)Nc1nc2ccc(OCC)cc2s1	hgDAF-12 ag 17 | hgDAF12 conf 15 | LXR ag 2 inactive
Cc1ccc(-c2nc(C#N)c(NCc3ccco3)o2)cc1	hgDAF-12 ag 14.5 | hgDAF12 conf 16.3 | LXR ag 2 inactive
O=c1cc(-c2ccccc2)oc2cc(O)ccc12	DAX1 inh-2 4.5, hgDAF-12 ag 14.9 | hgDAF12 conf 11.9 | LXR ag 2 inactive
OC[C@@H]1CC[C@@H]2O[C@H](CCc3ccc(-c4ccc(F)cc4)cc3)[C@H](n3cc(C4CC4)nn3)C[C@@H]2O1	none (no result: DAX1 inh-1)
O=C(Nc1ccccn1)c1ccc(C(=O)Nc2ccccn2)cc1	none (no result: hcDAF-12 act, ssDAF-12 act, DAX1 inh-2, hgDAF-12 ag)
Cc1cc2cc(OCC(=O)O)ccc2n1C	none
Cc1nc(C(C)NC(=O)c2cc(COc3ccc(C)c(C)c3)on2)c(C)s1 (stereo unspecified)	hgDAF-12 ag 13.4 | hgDAF12 conf 14.3 | LXR ag 2 inactive
COC(=O)[C@]12C[C@H](CC(=O)NCc3cccc(C(F)(F)F)c3)C(=O)N(Cc3ccc(Cl)cc3Cl)C1=C[C@H](C(C)(C)C)O[C@@H]2C	none (no result: DAX1 inh-1)
COc1ccc(S[C@]2(C(=O)N3CCN(c4ncccn4)CC3)CC(=O)N(C(=O)/C=C/c3ccccc3)[C@@H]2c2ccc(OC)cc2)cc1	none (no result: DAX1 inh-1)
O=C(Nc1ccccc1)O/N=C(\c1ccccc1)c1ccccn1	hgDAF-12 ag 16 | hgDAF12 conf inactive | LXR ag 2 inactive
O=C(NCCN1CCOCC1)c1cc(-c2ccccc2)on1	hgDAF-12 ag 24 | hgDAF12 conf 23 | LXR ag 2 inactive
O=C(O)c1cccc(-c2nnn(Cc3ccccc3)n2)c1	hcDAF-12 act 5.7, hgDAF-12 ag 15 | hgDAF12 conf 11 | LXR ag 2 inactive
COc1ccccc1NC(=O)Nc1ccc(C(=O)N2CCCCC2)cc1	hgDAF-12 ag 14 | hgDAF12 conf 11 | LXR ag 2 inactive
